A number with no mark means an inactive call.

One assay has as its system Madurella mycetomatis MM55. Briefly: growth relative to untreated control; higher = less inhibition, active = 20 or less. To be noted: 25 µM. As to the method: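 Hyphal fragments of M. mycetomatis MM55 or F. senegalensis CBS197.79 in RPMI 1640/MOPS were exposed to each MMV COVID Box or Global Health Priority Box compound at 100 or 25 µM for 7 days at 37 °C. Viability was read with MTS (490 nm, M. mycetomatis) or resazurin (600 nm, F. senegalensis), background-corrected with a medium-only control and expressed as % growth relative to the untreated growth control. Inhibition of more than 80% was taken as growth inhibition.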
For `Cc1cccc(C=NNc2cc(N3CCOCC3)nc(OCCc3ccccn3)n2)c1`, the growth was 45.9%.

Regarding `Cn1c(O)nnc1Cn1ccc(C(F)(F)F)c(Oc2cc(Cl)cc(C#N)c2)c1=O`, the growth is 92.7%.

Consider `COCC[C@H](NC(=O)c1cc2ccc(C(F)(F)F)cc2[nH]1)c1ccccc1`, for which the growth was 30.3%.

Take `CC(C)C(=O)OCC(=O)[C@@]12OC(C3CCCCC3)O[C@@H]1C[C@H]1[C@@H]3CCC4=CC(=O)C=C[C@]4(C)[C@H]3[C@@H](O)C[C@@]12C` (stereo not given in full): the growth is 75.3%.

For `CC[C@H](C)[C@H]1O[C@]2(CC[C@@H]1C)C[C@@H]1C[C@@H](C/C=C(\C)[C@@H](O[C@H]3C[C@H](OC)[C@@H](O[C@H]4C[C@H](OC)[C@@H](O)[C@H](C)O4)[C@H](C)O3)[C@@H](C)/C=C/C=C3\CO[C@@H]4[C@H](O)C(C)=C[C@@H](C(=O)O1)[C@]34O)O2` [listing 1 of 2 here], the growth is 95.8%.

With `CC[C@H](C)[C@H]1O[C@]2(CC[C@@H]1C)C[C@@H]1C[C@@H](C/C=C(\C)[C@@H](O[C@H]3C[C@H](OC)[C@@H](O[C@H]4C[C@H](OC)[C@@H](O)[C@H](C)O4)[C@H](C)O3)[C@@H](C)/C=C/C=C3\CO[C@@H]4[C@H](O)C(C)=C[C@@H](C(=O)O1)[C@]34O)O2` [listing 2 of 2 here], the growth was 73.2%.

For the compound `COC(=O)N[C@H](C(=O)N1CCC[C@H]1c1ncc(-c2ccc(-c3ccc(-c4cnc([C@@H]5CCCN5C(=O)[C@@H](NC(=O)OC)C(C)C)[nH]4)cc3)cc2)[nH]1)C(C)C`, the growth was 82.5%.

Consider `CC(C)Nc1ncc2nc(Nc3cc(F)cc(Cl)c3)n(C3CCNCC3)c2n1`, for which the growth was 91.1%.

On to `CCOC(=O)c1c(CSc2ccccc2)n(C)c2cc(Br)c(O)c(CN(C)C)c12`, for which the growth is 98.5%.

Turning to `CC(C)c1nc(CN(C)C(=O)N[C@H](C(=O)N[C@@H](Cc2ccccc2)C[C@H](O)[C@H](Cc2ccccc2)NC(=O)OCc2cncs2)C(C)C)cs1`, the growth was 74.1%.

For `COc1ccc(C(=O)N2CCC3(CC2)C(=O)N(CC(=O)NCC2CCCCC2)CN3c2ccccc2)c(OC)c1`, the growth is 67.1%.

In the case of `Cc1cccc(Nc2nccc(-c3cccc(C#N)c3)n2)c1`, the growth is 84.1%.

For `Nc1nc(S)c2[nH]cnc2n1`, the growth was 71.8%.

Consider `COc1ccc(-c2cc3ncnc(N4CCN(CCN5CCCC5)CC4)c3s2)cc1`, for which the growth is 4.86% (active).

Regarding `Nc1nc(NC2CC2)c2ncn([C@H]3C=C[C@@H](CO)C3)c2n1`, the growth is 97%.

Turning to `CC(=O)Oc1ccccc1C(=O)Nc1ncc([N+](=O)[O-])s1`, the growth is 87.7%.

For the compound `Oc1ccccc1CCNC1CCc2ccc(F)cc21` (stereo not given), the growth was 32.8%.

In the case of `CCS(=O)(=O)N1CC(CC#N)(n2cc(-c3ncnc4[nH]ccc34)cn2)C1`, the growth is 94.3%.

As to `CC(C)NCc1cccc(-c2ccc(NC(=O)c3cccc(C#N)c3)cc2)c1`, the growth is 87.5%.

In the case of `O=C(NCc1ccco1)c1ccc2[nH]c(COc3ccc(C45CC6CC(CC(C6)C4)C5)cc3)nc2c1`, the growth is 87.5%.

The assay is the same for the next values; noted with them: 100 µM.
Take `Cc1cccc(C=NNc2cc(N3CCOCC3)nc(OCCc3ccccn3)n2)c1`: the growth was 10.4% (active).

As to `Cn1c(O)nnc1Cn1ccc(C(F)(F)F)c(Oc2cc(Cl)cc(C#N)c2)c1=O`, the growth was 90.8%.

`COCC[C@H](NC(=O)c1cc2ccc(C(F)(F)F)cc2[nH]1)c1ccccc1`: the growth is 52.2%.

Turning to `CC(C)C(=O)OCC(=O)[C@@]12OC(C3CCCCC3)O[C@@H]1C[C@H]1[C@@H]3CCC4=CC(=O)C=C[C@]4(C)[C@H]3[C@@H](O)C[C@@]12C` (stereo not given in full), the growth was 90.7%.

`CC[C@H](C)[C@H]1O[C@]2(CC[C@@H]1C)C[C@@H]1C[C@@H](C/C=C(\C)[C@@H](O[C@H]3C[C@H](OC)[C@@H](O[C@H]4C[C@H](OC)[C@@H](O)[C@H](C)O4)[C@H](C)O3)[C@@H](C)/C=C/C=C3\CO[C@@H]4[C@H](O)C(C)=C[C@@H](C(=O)O1)[C@]34O)O2` [listing 1 of 2 here]: the growth is 112%.

Consider `CC[C@H](C)[C@H]1O[C@]2(CC[C@@H]1C)C[C@@H]1C[C@@H](C/C=C(\C)[C@@H](O[C@H]3C[C@H](OC)[C@@H](O[C@H]4C[C@H](OC)[C@@H](O)[C@H](C)O4)[C@H](C)O3)[C@@H](C)/C=C/C=C3\CO[C@@H]4[C@H](O)C(C)=C[C@@H](C(=O)O1)[C@]34O)O2` [listing 2 of 2 here], for which the growth is 83.5%.

With `COC(=O)N[C@H](C(=O)N1CCC[C@H]1c1ncc(-c2ccc(-c3ccc(-c4cnc([C@@H]5CCCN5C(=O)[C@@H](NC(=O)OC)C(C)C)[nH]4)cc3)cc2)[nH]1)C(C)C`, the growth is 85.6%.

For `CC(C)Nc1ncc2nc(Nc3cc(F)cc(Cl)c3)n(C3CCNCC3)c2n1`, the growth was 94.2%.

For the compound `CCOC(=O)c1c(CSc2ccccc2)n(C)c2cc(Br)c(O)c(CN(C)C)c12`, the growth is 75.4%.

As for `CC(C)c1nc(CN(C)C(=O)N[C@H](C(=O)N[C@@H](Cc2ccccc2)C[C@H](O)[C@H](Cc2ccccc2)NC(=O)OCc2cncs2)C(C)C)cs1`, the growth is 82.2%.

For the compound `COc1ccc(C(=O)N2CCC3(CC2)C(=O)N(CC(=O)NCC2CCCCC2)CN3c2ccccc2)c(OC)c1`, the growth was 50.8%.

Turning to `Cc1cccc(Nc2nccc(-c3cccc(C#N)c3)n2)c1`, the growth was 49.1%.

`Nc1nc(S)c2[nH]cnc2n1`: the growth is 92.8%.

In the case of `COc1ccc(-c2cc3ncnc(N4CCN(CCN5CCCC5)CC4)c3s2)cc1`, the growth was 4.96% (active).

`Nc1nc(NC2CC2)c2ncn([C@H]3C=C[C@@H](CO)C3)c2n1`: the growth is 83.8%.

In the case of `CC(=O)Oc1ccccc1C(=O)Nc1ncc([N+](=O)[O-])s1`, the growth was 95.6%.

Turning to `Oc1ccccc1CCNC1CCc2ccc(F)cc21` (stereo not given), the growth was 34%.

For `CCS(=O)(=O)N1CC(CC#N)(n2cc(-c3ncnc4[nH]ccc34)cn2)C1`, the growth was 80.3%.

Consider `CC(C)NCc1cccc(-c2ccc(NC(=O)c3cccc(C#N)c3)cc2)c1`, for which the growth was 5.95% (active).

As to `O=C(NCc1ccco1)c1ccc2[nH]c(COc3ccc(C45CC6CC(CC(C6)C4)C5)cc3)nc2c1`, the growth was 168%.
